The list is not random: actives were taken first. Their share in the collection is about 4.6%.
HIF-2a block = HIF-2a inhibition | inhibition, % at 18.8 µM | AID 624352 | actives 0.72% (n = 360,000) | 786-0 RCC cells HIF-2a reporter, luciferase luminescence, overnight;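 active means inhibition of the luminescence signal of 40% or more relative to plate controls, in a single-dose primary screen at 18.75 µM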
CF NFkB inh = cystic fibrosis NF-kB activation inhibition. KKLEB NF-kB-GFP reporter, PAF-induced, GFP fluorescence overnight. inhibition, % at 5 µM. actives 0.86% (n = 360,000). AID 588850;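 active means at least 50% inhibition at 5 µM, scaled per plate between neutral and stimulator controls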;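 further: PAF is a Pseudomonas aeruginosa culture filtrate used as stimulus; plate controls were PAF-stimulated DMSO wells for no effect and unstimulated DMSO wells for full effect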
ABHD5 PLIN5 PPI = inhibitors of human ABHD5-perilipin-5 interaction; Q00G26+Q8WTS1; Split G. princeps luciferase complementation, luminescence, 4 h; inhibition, % at 4 µM; actives 0.78% (n = 360,000); AID 602281;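 active means inhibition above the mean inhibition across every tested compound plus 3 SD, cut at about 22% in these data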;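 further: 0% = DMSO only wells and the 100% control is not disclosed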
Mdm2 MdmX PPI = human Mdm2/MdmX binding inhibition | actives 3% (n = 330,000) | inhibition, % at 8 µM | SaOS-2 split-luciferase Mdm2/MdmX complementation, luminescence | O15151+Q00987;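 active means inhibition of at least 50% at 8 µM in the primary screen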
Target sequence (O15151 whole entry, looked up): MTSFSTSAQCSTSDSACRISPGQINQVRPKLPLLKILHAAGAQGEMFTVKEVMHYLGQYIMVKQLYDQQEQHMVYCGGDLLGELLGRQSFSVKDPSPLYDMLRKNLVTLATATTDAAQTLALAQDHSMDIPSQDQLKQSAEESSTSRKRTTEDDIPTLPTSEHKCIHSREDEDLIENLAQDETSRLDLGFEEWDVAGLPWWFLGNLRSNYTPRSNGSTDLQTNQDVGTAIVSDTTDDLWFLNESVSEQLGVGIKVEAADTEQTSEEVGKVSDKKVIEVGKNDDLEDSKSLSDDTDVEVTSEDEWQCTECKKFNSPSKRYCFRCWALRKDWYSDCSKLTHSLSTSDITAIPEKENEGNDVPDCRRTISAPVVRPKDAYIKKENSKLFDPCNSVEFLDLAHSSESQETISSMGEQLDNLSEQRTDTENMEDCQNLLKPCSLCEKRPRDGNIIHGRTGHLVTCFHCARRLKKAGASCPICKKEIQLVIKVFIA
Target sequence (Q00987 whole entry, looked up): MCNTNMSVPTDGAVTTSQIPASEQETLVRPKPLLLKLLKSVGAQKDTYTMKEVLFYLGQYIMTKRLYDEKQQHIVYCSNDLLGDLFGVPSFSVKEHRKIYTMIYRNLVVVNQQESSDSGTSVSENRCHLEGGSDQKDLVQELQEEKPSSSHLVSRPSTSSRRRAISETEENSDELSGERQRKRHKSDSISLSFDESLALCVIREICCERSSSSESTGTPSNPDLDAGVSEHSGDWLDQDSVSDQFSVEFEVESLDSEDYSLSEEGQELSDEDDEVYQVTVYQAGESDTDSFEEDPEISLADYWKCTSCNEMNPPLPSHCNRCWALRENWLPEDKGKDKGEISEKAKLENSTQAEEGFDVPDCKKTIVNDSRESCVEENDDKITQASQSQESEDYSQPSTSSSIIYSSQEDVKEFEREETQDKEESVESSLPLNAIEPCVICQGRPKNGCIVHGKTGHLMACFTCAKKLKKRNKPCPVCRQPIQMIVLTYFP
Peg3 prom inh-1 = inhibitors of Peg3 promoter. HeLa PEG-Prom luciferase reporter, luminescence, overnight. actives 1.7% (n = 360,000). AID 588405. inhibition, % at 20 µM;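 active means inhibition of at least 50% at 20 µM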
KKLEB cytotox = CF airway cell cytotoxicity counter-screen | AID 602141 | actives 0.36% (n = 360,000) | KKLEB CF airway cells viability, ATPlite luminescence, overnight; active compounds read low; cells stimulated with P. aeruginosa culture filtrate | activity change (cytotoxicity), % at 5 µM;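 active means corrected activity change at or below -50% at 5 µM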
Mdm2 MdmX conf-1 = confirmation of human Mdm2/MdmX interaction inhibitors | shares compounds with Mdm2 MdmX PPI | Mdm2-MdmX binding, luminescent assay | inhibition, % at 8 µM | actives 55% (n = 10,000) | AID 489028; in the data active means inhibition above about 40%
Full FLuc ctr = counter-screen for Mdm2/MdmX inhibitors: full-length luciferase; shares compounds with Mdm2 MdmX PPI; SaOS-2 full-length luciferase counterscreen, luminescence; inhibition, % at 8 µM; actives 77% (n = 6,200);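 active means mean inhibition at 8 µM reaching about 37%, which flags the compound as non-specific, limit read from the data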;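 further: p53-null SaOS-2 cells with luciferase driven by a doxycycline-inducible promoter; compound on cells about two nights before reading with doxycycline added after day one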
Peg3 prom inh-2 = Peg3 promoter inhibition confirmation. shares compounds with Peg3 prom inh-1. HeLa PEG-Prom luciferase reporter, luminescence, overnight. inhibition, % at 20 µM. actives 84% (n = 1,300). AID 602417;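 active means at 20 µM dose, 40% or more inhibition averaged across four replicates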
ABHD5-PLIN5 conf = confirmation of human ABHD5-PLIN5 interaction inhibitors | shares compounds with ABHD5 PLIN5 PPI | biochemical ABHD5-PLIN5 interaction, luminescence | inhibition, % at 4 µM | actives 67% (n = 2,200) | AID 651612; in the data active means inhibition above about 23%;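 further: 0% = DMSO vehicle wells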
HNF4 split-luc = active in HNF4 split-luciferase counter-screen for ABHD5-PLIN5 inhibitors | shares compounds with ABHD5 PLIN5 PPI | HNF4 dimerization, luminescence, biochemical | inhibition, % at 4 µM | actives 77% (n = 2,200) | AID 651674;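 active means mean inhibition across replicate wells exceeding the computed hit threshold, cut at about 13% in these data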;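 further: light from luciferase halves that rejoin when HNF4 fusion proteins dimerize; 0% = DMSO only wells and the 100% control is not given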
Mdm2 MdmX conf-2 = Mdm2/MdmX (human) interaction inhibition, confirmed; inhibition, % at 8 µM; shares compounds with HIF-2a block; SaOS-2 split-luciferase Mdm2/MdmX complementation, luminescence; actives 99% (n = 740); AID 504601;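 active means mean inhibition of the luminescence signal across two replicates at or above 26 percent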
HIF-2a inh conf = confirmation of HIF-2a inhibitors; actives 56% (n = 1,800); 786-0 RCC cells, HIF-2a luciferase reporter luminescence, overnight; AID 651580; inhibition, % at 18.8 µM; shares compounds with HIF-2a block;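 active means mean inhibition across four replicates of at least 40 percent at the single tested concentration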
HIF-1a cs = HIF-1a inhibition counter-screen for HIF-2a hits | actives 72% (n = 1,800) | MiaPaCa-2 HIF-1a luciferase reporter, desferoxamine, overnight | inhibition, % at 18.8 µM | shares compounds with HIF-2a block | AID 651589;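 active means mean inhibition of the reporter signal across four replicates at the single tested dose of 50% or more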
Numbers without * were called inactive; . = no result shown.

SMILES	HIF-2a block	CF NFkB inh	ABHD5 PLIN5 PPI	Mdm2 MdmX PPI	Peg3 prom inh-1	KKLEB cytotox	Mdm2 MdmX conf-1	Full FLuc ctr	Mdm2 MdmX conf-2	others
COc1ccc(C(CNC(=O)c2cccc(S(=O)(=O)Nc3ccc(F)cc3)c2)N2CCCCC2)cc1 (stereo not drawn)	14.2	5.9	1.5	.	-2.6	3.6	.	.	.
COc1ccc(/C=C2/SC(=S)N(CCCC(=O)Nc3ccc(O)cc3)C2=O)cc1	31.2	-16.6	2.3	88.1*	-120.8	2.0	90.4*	56.0*	102.2*
CC(=O)Nc1cccc(Nc2cnccn2)c1	-34.4	6.2	4.0	.	-37.4	11.4	.	.	.
COC(=O)N=Nc1c(O)[nH]c2ccc(Br)cc12	-19.4	-53.3	-3.9	-11.4	-2.4	20.2	.	.	.
CC(=O)N1C[C@H]2CON(C)[C@H]2C[C@H]1c1ccccc1	2.3	-18.6	3.0	.	-9.0	7.8	.	.	.
O=C(O)c1ccc(NC2(C(=O)O)CCCC2)cc1	7.4	-25.0	-4.5	.	0.2	2.2	.	.	.
CCCC(=O)OCCNc1cc(Sc2nc3ccccc3[nH]2)c2nonc2c1[N+](=O)[O-]	93.7*	92.3*	50.1*	96.1*	109.3*	-65.8*	99.2*	52.6*	103.2*	ABHD5-PLIN5 conf=61.0*;HNF4 split-luc=110.1*;HIF-2a inh conf=69.2*;HIF-1a cs=74.1*
Cc1ccc(-n2nc3c(N4CCC(C(=O)NCc5ccccc5C)CC4)nnc(C)c3c2C)cc1	85.4*	28.2	12.0	95.8*	88.6*	-15.0	31.9	.	.	HIF-2a inh conf=20.7;HIF-1a cs=62.1*
c1ccc(CNc2nc(NCc3ccccc3)c3ccccc3n2)cc1	25.8	-28.1	11.3	100.2*	104.5*	-19.2	75.4*	50.8*	103.5*
CCc1ccc(/C=C2\SC(=S)N(CCCC(=O)Nc3ccccn3)C2=O)cc1	95.6*	2.6	0.7	85.1*	81.5*	-2.2	72.8*	52.7*	95.2*	Peg3 prom inh-2=79.7*
CCCCCC(=C/c1ccccc1)/C=N/Nc1ccc(S(=O)(=O)N2CCOCC2)cc1[N+](=O)[O-]	10.4	-1.3	-10.5	.	-1.2	-16.9	.	.	.
COc1ccc(NC(=O)c2cc([N+](=O)[O-])ccc2O)cc1	70.7*	36.6	4.5	80.5*	83.4*	6.2	76.0*	52.9*	.	HIF-2a inh conf=85.5*;HIF-1a cs=101.8*
Cc1cccc(OCCNC(=S)NC(=O)c2cncc(Br)c2)c1	5.6	3.4	-4.4	12.8	10.7	-5.4	.	.	.
O=C(/C=C/c1cccnc1)c1cc(F)ccc1O	19.6	5.8	0.0	5.6	-3.4	-3.3	.	.	.
CC(C)(C)C(=O)N/C(N)=N/c1nc2ccccc2o1	-273.1	-12.9	-2.5	-135.6	-288.0	-8.7	.	.	.
CCOc1ccc(-c2nc(N)ncc2-c2ccc(OC)cc2)c(O)c1	16.7	34.8	-14.5	39.5	28.4	-10.5	.	.	.
O=[N+]([O-])c1ccc(Sc2nc3ccccc3o2)c([N+](=O)[O-])c1	91.9*	68.0*	15.9	98.9*	96.9*	-42.3	75.7*	2.6	.	HIF-2a inh conf=74.2*;HIF-1a cs=105.8*
CCN(CC)Cc1c(O)ccc2c1O/C(=C\C=C\c1ccccc1)C2=O	65.7*	21.7	41.9*	98.3*	81.5*	4.3	71.2*	25.3	14.3	ABHD5-PLIN5 conf=19.6;HNF4 split-luc=20.5*
Cc1ccc(/C=C2/Sc3ccc(C(=O)N4CCN(c5ccccn5)CC4)cc3NC2=O)cc1	-20.6	-13.3	-2.7	11.6	-26.3	0.5	.	.	.
O=C(NC1=C(NC2CCS(=O)(=O)C2)C(=O)c2ccccc2C1=O)c1ccccc1 (stereo not drawn)	-42.2	79.3*	-3.8	90.0*	67.7*	-21.8	59.6*	49.5*	93.5*	Peg3 prom inh-2=48.7*
CC(C)N1CCC2(CC1)N=C(c1ccc3c(c1)OCO3)CC(c1cc(Cl)ccc1O)N2 (stereo not drawn)	-127.5	26.8	75.3*	69.6*	100.7*	-30.6	27.0	.	.	ABHD5-PLIN5 conf=31.4*;HNF4 split-luc=62.0*
CC(C)(C)C(=O)Nc1cc2c3c(c1)CCN3C(=O)CC2	-1.6	-1.6	3.0	5.7	-8.4	-3.2	.	.	.
Cc1cn(CC(=O)NCc2ccc(N(C)C)cc2)c(=O)[nH]c1=O	0.2	2.0	-6.9	.	-0.3	-5.6	.	.	.
Cc1ccc(C(=O)C[n+]2ccc3ccccc3c2)cc1	-92.1	3.1	-9.4	17.2	-81.1	-7.5	.	.	.
CCSCCc1nnc(NC(=O)Nc2cccc(C(F)(F)F)c2)s1	8.8	69.8*	-2.2	94.9*	10.9	-56.5*	95.2*	49.6*	98.0*
Cn1cc(S(=O)(=O)N2CCOCC2)cc1C(=O)O	10.0	-6.7	0.0	7.0	9.6	3.3	.	.	.
CCc1ccc2nc(N(CCCN(C)C)C(=O)c3ccc(S(=O)(=O)N4CCc5ccccc5C4)cc3)sc2c1	68.1*	66.6*	20.0	98.5*	28.4	-97.6*	5.0	.	.	HIF-2a inh conf=27.0;HIF-1a cs=46.9
CC(C)CN(C(=O)COC(=O)c1nc(Cl)ccc1Cl)c1c(N)n(Cc2ccccc2)c(=O)[nH]c1=O	14.0	-1.2	-3.5	29.4	6.8	-8.2	.	.	.
CCc1ccc(C(=O)Cn2ncc(Cl)c(Cl)c2=O)cc1	96.0*	84.5*	3.1	96.2*	30.7	-68.0*	88.0*	50.9*	103.2*	HIF-2a inh conf=-18.6;HIF-1a cs=104.5*

Assay outcomes as filed in PubChem BioAssay.
